Drawing on PubChem BioAssay AID362 (NMMLSC, 2006), this text covers inhibition for 56 molecules.

About 60 (1%) of roughly 4,300 compounds were called active.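 Rule for the calls: active = inhibition of labelled peptide binding to the formyl peptide receptor of at least 65%; inactive = the rest.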 This excerpt belongs to a sample that is enriched for actives.

Sequence of fMet-Leu-Phe receptor (Homo sapiens) (P21462 whole entry, looked up): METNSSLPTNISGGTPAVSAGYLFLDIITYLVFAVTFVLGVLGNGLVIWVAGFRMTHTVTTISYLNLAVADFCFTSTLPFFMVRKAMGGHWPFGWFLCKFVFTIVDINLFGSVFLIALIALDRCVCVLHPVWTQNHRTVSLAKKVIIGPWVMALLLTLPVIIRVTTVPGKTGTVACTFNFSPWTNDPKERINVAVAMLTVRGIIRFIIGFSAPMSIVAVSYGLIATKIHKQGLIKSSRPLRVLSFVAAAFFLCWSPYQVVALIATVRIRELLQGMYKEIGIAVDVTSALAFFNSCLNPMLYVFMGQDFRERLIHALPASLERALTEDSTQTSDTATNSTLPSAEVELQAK

The assay has as its target fMet-Leu-Phe receptor (Homo sapiens) (UniProt P21462). Description: FPR binders displacing fluorescent formyl peptide, primary screen, U937-FPR cells, fMLFK-FITC, flow cytometry (AID 362).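 For inhibition: plate controls were buffer control wells for no effect and unlabeled fMLFF blocking peptide for full effect; higher means less cell fluorescence so more probe displaced.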 Particulars: fMLFK-FITC displacement; stronger effect = higher value, concentration not given here. In general terms: A flow cytometer gives signals particle by particle.
Broadly, the inhibition is the drop in the measured response relative to a control, in per cent. Regarding `CC1=CC(C)C2(COC(=O)Nc3ccccc3)COC(c3cccnc3)C1C2C` (stereo unspecified), the inhibition result was “inactive”. Consider `COc1ccccc1C1Nc2c(C(=O)O)cccc2C2C3CCC(C3)C12` (stereo unspecified), for which the inhibition was 20.9% (inactive). Then `O=C(O)CSc1nc(-c2ccccc2)nc2c1CCCC2`, with “inactive”. For the molecule `CCOc1ccccc1C(=O)NC1(C(F)(F)F)C(=O)Nc2c1c(=O)[nH]c(=O)n2-c1ccc(C)cc1` (stereo unspecified), the inhibition is 65.3% (active). On to `O=C1c2cccc3cccc(c23)C(=O)N1CC1CCN(C(=O)C23CC4CC(CC(C4)C2)C3)CC1`, for which the inhibition result was “inactive”. For the molecule `CCN(CC)CC(=O)N1CCCc2c1c(=O)oc1ccc(OC(C)=O)cc21`, the inhibition result was “inactive”.

Regarding `CCCOC(=O)C1=C(C)NC2=C(C(=O)C(C(=O)OC)C(C)C2)C1c1ccc(N(C)C)cc1` (stereo unspecified), the inhibition is 23.6% (inactive). Regarding `CCCOC(=O)c1c(NC(=O)C2C3C=CC(C3)C2C(=O)O)sc2c1CCCC2` (stereo unspecified), the inhibition result is “inactive”. Regarding `CC(C)C(C(=O)O)N1C(=O)c2cccc([N+](=O)[O-])c2C1=O` (stereo unspecified), the inhibition was 17.7% (inactive). Regarding `CCOC(=O)c1cc2c(=O)n3ccccc3nc2n(CC(C)C)c1=NC(=O)c1ccccc1OCC`, the inhibition result is “inactive”.

As to `CCCc1cc(-c2n[nH]c(C)c2-c2ccc(C(=O)OCC)o2)c(O)cc1O`, the inhibition was 10.6% (inactive). On to `Cc1ccc(-n2c3c(c(=O)[nH]c2=O)C(NC(=O)c2ccccc2C)(C(F)(F)F)C(=O)N3)cc1` (stereo unspecified), for which the inhibition is 10.6% (inactive). On to `CCOC(=O)C1CCC(CN(Cc2ccccc2C)S(=O)(=O)c2cccc(C(F)(F)F)c2)CC1` (stereo unspecified), for which the inhibition result was “inactive”. Turning to `COc1cccc(C(=O)Oc2ccc(C(C3=C(O)CC(C)(C)CC3=O)C3=C(O)CC(C)(C)CC3=O)cc2OC)c1`, the inhibition was 86.9% (active). Under `CCOC(=O)c1c(NC(=O)C2CCCCC2C(=O)O)sc(C)c1-c1ccc(F)cc1` (stereo unspecified) stands 57.3% (inactive); under `CCc1cc2c(=O)c(Oc3ccccc3)c(C(F)(F)F)oc2cc1O`, 70.8% (active); under `O=C(CSc1nc2ccccc2c(=O)n1CC1CCC(C(=O)NCc2ccco2)CC1)NCCC1=CCCCC1` (stereo unspecified), 7.9% (inactive). Take `CC1(C)CC(=O)C2=C(C1)Nc1[nH]n(-c3ccccc3)c(=O)c1C2c1ccccc1Cl` (stereo unspecified): the inhibition was 70.6% (active).

In the case of `COCCOC(=O)C1=C(C)NC2=C(C(=O)C(C(=O)OC)C(C)C2)C1c1ccc(N(C)C)cc1` (stereo unspecified), the inhibition was 64% (inactive).

Consider `CC(C)Cn1cc(C(=O)N2CC(C)CC(C)C2)c2c3ccccc3n(C)c2c1=O` (stereo unspecified), for which the inhibition was 5.3% (inactive).

Take `CC1(C)CC(=O)C(C(c2ccc(Br)cc2)C2C(=O)CC(C)(C)CC2=O)C(=O)C1`: the inhibition is 74.7% (active). For `CNC(=O)C1CCC(CNS(=O)(=O)c2ccc(NC(C)=O)cc2)CC1` (stereo unspecified), the inhibition entry was “inactive”. Then `CN1C(=O)NC(c2cccc([N+](=O)[O-])c2)C2=C1CC(C)(C)CC2=O` (stereo unspecified), with “inactive”. As for `CCOC(=O)c1c(NC(=O)C2C3CCC(C3)C2C(=O)O)sc(C)c1-c1ccc(C(C)(C)C)cc1` (stereo unspecified), the inhibition is 63.6% (inactive). Then `CCc1cc2c(=O)c(Oc3ccccc3)c(C(F)(F)F)oc2cc1OC(C)=O`, with 121% (active); and `CCCc1cc2c(=O)c(-c3ccc(C(=O)OCC)o3)coc2cc1OC(C)=O`, with 16.9% (inactive); and `COc1ccc(C(=O)NCC2(c3ccc(OC)c(OC)c3)CCCC2)cc1`, with “inactive”. `CC(=O)N1CCCc2cc(S(=O)(=O)NC(C(=O)NCc3cccs3)C(C)C)ccc21` (stereo unspecified): the inhibition entry is “inactive”. With `CSc1nc(OCC(=O)c2ccc(Cl)cc2)c2c3c(sc2n1)CCCC3`, the inhibition entry is “inactive”. Take `CC(C)C(C(=O)O)N1C(=O)/C(=C2/C(=O)N(C)c3ccccc32)SC1=S` (stereo unspecified): the inhibition was 94.4% (active).

For `CCCOC(=O)c1c(NC(=O)C2CCCCC2C(=O)O)sc2c1CCC2` (stereo unspecified), the inhibition is 47.3% (inactive). With `CC1(C)CC(=O)C2=C(C1)Nc1ncnn1C2c1cccc([N+](=O)[O-])c1` (stereo unspecified), the inhibition entry is “inactive”.

Turning to `COC(=O)C1C(=O)C2=C(CC1C)NC(C)=C(C(=O)OCCOC(C)C)C2c1ccc(F)cc1` (stereo unspecified), the inhibition is 14.3% (inactive).

Take `CC(=O)N1c2ccc(S(=O)(=O)N(CC(C)C)CC(C)C)cc2CC1C` (stereo unspecified): the inhibition entry is “inactive”. Take `COC(=O)c1c(-c2cccc(C)c2)csc1NC(=O)C1CCCCC1C(=O)O` (stereo unspecified): the inhibition was 68.9% (active). In the case of `CCCCCCc1cc2c3c(c(=O)oc2cc1OCC(=O)O)CCC3`, the inhibition was 74.7% (active). Under `CCOc1ccc(C2C3=C(CC(C)(C)CC3=O)Nc3[nH]n(-c4ccccc4)c(=O)c32)cc1` (stereo unspecified) stands 76% (active); under `CC(c1ccccc1)N1C(=O)/C(=C/c2c(N3CCCCC3)nc3ccccn3c2=O)SC1=S` (stereo unspecified), “inactive”. With `COc1ccc(C2/C(=C(\O)c3ccc(F)cc3)C(=O)C(=O)N2CCCCCC(=O)O)c(OC)c1` (stereo unspecified), the inhibition is 23.3% (inactive). Under `COc1cc2c(C(=O)O)cn(CC(C)C)c(=O)c2cc1OC` stands “inactive”; under `CC1=C(C)CS(=Nc2ccccc2[N+](=O)[O-])N(S(=O)(=O)c2ccccc2)C1` (stereo unspecified), “inactive”; under `CC1(C)CC(=O)C(C(c2cccc(OCc3ccccc3)c2)C2C(=O)CC(C)(C)CC2=O)C(=O)C1`, 91.9% (active). For the molecule `COCCOC(=O)C1=C(C)NC2=C(C(=O)C(C(=O)OC)C(C)C2)C1c1ccc(OC)cc1` (stereo unspecified), the inhibition was 16.7% (inactive). In the case of `O=C(O)C1CCCCC1C(=O)N1CCN(C/C=C/c2ccccc2)CC1` (stereo unspecified), the inhibition result is “inactive”. Take `CC(=O)N1CCc2cc(S(=O)(=O)NC(C(=O)Nc3ccccn3)C(C)C)ccc21` (stereo unspecified): the inhibition result was “inactive”. For `CC1(C)CC(=O)C2=C(C1)OC(N)=C(C#N)C2c1ccc(Cl)cc1` (stereo unspecified), the inhibition is 7.6% (inactive). With `CC(=O)Oc1ccc(C2Nc3c(C(=O)O)ccc([N+](=O)[O-])c3C3C=CCC32)cc1` (stereo unspecified), the inhibition result was “inactive”. `Cc1sc(NC(=O)C2CCCCC2C(=O)O)c(C(N)=O)c1-c1ccc(C(C)(C)C)cc1` (stereo unspecified): the inhibition was 70.2% (active). Under `CCOCCOC(=O)C1=C(C)NC2=C(C(=O)C(C(=O)OC)C(C)C2)C1c1cccc(Cl)c1` (stereo unspecified) stands 30.9% (inactive); under `CCOC(=O)c1c(-c2ccc(C)cc2)csc1NC(=O)C1CCCCC1C(=O)O` (stereo unspecified), 15.5% (inactive). Under `CCCCN(C)Cc1c(O)ccc2c(=O)c(-c3ccccc3OC)c(C(F)(F)F)oc12` stands 3.4% (inactive); under `COc1ccc(Oc2c(C(F)(F)F)oc3cc(OC(C)C(=O)OCCC(C)C)ccc3c2=O)cc1` (stereo unspecified), 8% (inactive); under `CCOc1ccccc1C(=O)NC1(C(F)(F)F)C(=O)Nc2c1c(=O)[nH]c(=O)n2-c1ccc(F)cc1` (stereo unspecified), 75.2% (active). Consider `CC1CCc2c(sc(NC(=O)C3CCCCC3C(=O)O)c2C(=O)OC(C)C)C1` (stereo unspecified), for which the inhibition was 3% (inactive). On to `COc1cc(C2C(C(=O)OC3CCCCCC3)=C(C)NC3=C2C(=O)CC(C)(C)C3)cc([N+](=O)[O-])c1O` (stereo unspecified), for which the inhibition is 59.7% (inactive). `Cc1ccn2c(NC(=O)C(C)(C)Oc3ccc(Cl)cc3)c(-c3cccs3)nc2c1`: the inhibition was 6% (inactive).
